Only some compounds are listed: those with a hit (about 3.5% of all), similar ones and a draw of the others.
GPR151 ag: activators of human GPR151, primary screen, cell-based, PathHunter beta-arrestin, luminescence; PathHunter beta-arrestin GPR151 cells; activation, % at 11.2 µM; actives 1% (n = 650,000); in the data active means activation above about 4.9%;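 further: 0% = median of compound wells and 100% = cells with positive control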
FBW7 act: FBW7 E3 ligase activators, primary screen, biochemical, AlphaScreen, human; normalized activity (activation), % at 26.1 µM; actives 0.13% (n = 650,000); AlphaScreen FBW7–phospho-cyclin E peptide binding, activator screen; F-box/WD repeat-containing protein 7 (Homo sapiens), Q969H0; in the data active means normalized activity above about 1.9%;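 further: purified mutant Fbw7 with reduced substrate affinity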
TEAD-YAP inh: TEAD-YAP interaction inhibition, primary screen, TEAD-YAP interaction inhibitor project, luminescence, HEK-TIYL cells; TEAD-Gal4/YAP UAS-luciferase luminescence; inhibition, % at 9.12 µM; actives 1.4% (n = 640,000); in the data active means inhibition above about 32%;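 further: 0% = median of test compound wells and 100% = reference inhibitor wells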
MITF primary: MITF inhibitors, primary screen, biochemical, AlphaScreen, human. actives 0.91% (n = 650,000). AlphaScreen MITF homodimerization, bead proximity signal. inhibition, % at 2.6 µM. AID 1259374, 2018. Microphthalmia-associated transcription factor (Homo sapiens), O75030; in the data active means inhibition above about 50%;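 further: 0% = vehicle wells with protein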
Target sequence (O75030 whole entry, looked up): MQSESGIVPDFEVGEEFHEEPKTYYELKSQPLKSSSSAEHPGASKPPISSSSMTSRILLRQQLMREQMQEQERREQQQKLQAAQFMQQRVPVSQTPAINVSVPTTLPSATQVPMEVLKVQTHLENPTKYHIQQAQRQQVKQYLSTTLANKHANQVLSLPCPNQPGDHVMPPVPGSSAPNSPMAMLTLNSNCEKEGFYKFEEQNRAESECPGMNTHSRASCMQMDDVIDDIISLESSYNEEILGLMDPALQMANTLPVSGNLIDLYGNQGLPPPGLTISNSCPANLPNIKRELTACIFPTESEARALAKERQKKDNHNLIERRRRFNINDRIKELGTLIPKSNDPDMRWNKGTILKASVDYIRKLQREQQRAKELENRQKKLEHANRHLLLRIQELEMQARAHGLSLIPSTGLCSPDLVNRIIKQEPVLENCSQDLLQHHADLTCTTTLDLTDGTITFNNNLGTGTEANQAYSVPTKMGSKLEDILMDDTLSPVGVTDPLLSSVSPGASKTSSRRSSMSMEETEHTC
GPR151 confirm: GPR151 activators, triplicate retest, confirmation, cell-based, PathHunter beta-arrestin, luminescence. GPR151 PathHunter beta-arrestin cells, 90 min; % of EA-reagent control over plate median. AID 1508609, 2020. activation, % at 11.2 µM. shares compounds with GPR151 ag. 6,700 tested, under 10 active;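 active means mean percent activation across replicates above the confirmation screen cutoff of 4.91%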
GPR119 counter: GPR119 activators in beta-arrestin cells, counter-screen for GPR151 activator project, cell-based, PathHunter beta-arrestin, luminescence, triplicate | actives 0.3% (n = 6,700) | 90 min; 0 = compound-well median, 100 = enzyme-acceptor control | shares compounds with GPR151 ag | activation, % at 11.2 µM;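 active means mean percent activation in the counterscreen above 29.09%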;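 further: counterscreen on off-target GPR119 to flag nonselective hits from the GPR151 activator screen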
The depositor's hits bear a star.

For Cn1c(=O)cc(N2CCCCC2)n(Cc2ccc(F)cc2F)c1=O the results were GPR151 ag 5.7*, FBW7 act 0.3, TEAD-YAP inh -10.1, MITF primary -5.6, GPR151 confirm -1.7 and GPR119 counter -7.5.
C=CCOC(=O)C1C(C)CC2(C)CC1C(=O)O2 (stereo not given) was read as GPR151 ag 0.9, FBW7 act -0.2, TEAD-YAP inh -1.6 and MITF primary 2.0.
For Cn1c(CNc2ccc(O)cc2)nc2ccccc21 the results were GPR151 ag -0.9, FBW7 act -0.3, TEAD-YAP inh -16.3 and MITF primary 12.3.
COc1ccccc1OCC(=O)Nc1nc(CN2CCc3ccccc3C2)cs1 was read as GPR151 ag -0.7, FBW7 act -0.1, TEAD-YAP inh -2.5 and MITF primary 13.5.
For Cc1ccc(NC(=O)c2ccccc2NC(=O)c2ccc(F)cc2)c(C(=O)c2ccccc2)c1 the results were GPR151 ag -0.6, FBW7 act 0.4, TEAD-YAP inh 2.3 and MITF primary 12.7.
`Clc1ccccc1/C=N/Nc1nncc(-c2ccccc2)n1` gave GPR151 ag 6.2*, FBW7 act -0.6, TEAD-YAP inh -25.6, MITF primary -6.3, GPR151 confirm 0.3 and GPR119 counter 0.1.
`CCOc1nc2cccc(C(=O)OC(C)OC(=O)OC3CCCCC3)c2n1Cc1ccc(-c2ccccc2-c2nn[nH]n2)cc1` (stereo not given) gave GPR151 ag 1.9, FBW7 act 0.1, TEAD-YAP inh -25.1 and MITF primary 8.9.
`O=C(Cn1cc(/C=N/N2C(=O)c3ccccc3C2=O)c2ccccc21)Nc1ccc(F)cc1` gave GPR151 ag 5.6*, FBW7 act 0.0, TEAD-YAP inh 9.4, MITF primary 2.9, GPR151 confirm 0.0 and GPR119 counter 7.2.
`Clc1ccccc1OCc1nc(-c2ccccn2)no1` gave GPR151 ag -6.9, FBW7 act 0.0, TEAD-YAP inh -27.1 and MITF primary 13.0.
For CCOc1ccc(NC(=O)c2n[nH]c(=O)c3ccccc23)cc1 the results were GPR151 ag 0.2, FBW7 act -0.2, TEAD-YAP inh -34.1 and MITF primary -3.3.
Screening O=C(/C=C/c1ccc([N+](=O)[O-])cc1)Nc1ccccc1C(=O)Nc1cccc(C(=O)O)c1 returned GPR151 ag 4.9*, FBW7 act 0.3, TEAD-YAP inh -6.1, MITF primary 1.0, GPR151 confirm 1.4 and GPR119 counter 18.1.
For CCN(CC)c1n[nH]c(-c2cccc(Cl)c2)n1 the results were GPR151 ag 5.3*, FBW7 act 0.1, TEAD-YAP inh -29.6, MITF primary 14.2, GPR151 confirm -0.9 and GPR119 counter -8.0.
For Cc1nc2ccccc2c(=O)n1-c1ccc(N2CCOCC2)c(C(F)(F)F)c1 the results were GPR151 ag 5.9*, FBW7 act -0.1, TEAD-YAP inh 8.9, MITF primary -4.9, GPR151 confirm 1.2 and GPR119 counter -3.6.
Screening COc1ccccc1CN1CCNC(=O)C1CC(=O)NCc1csc(C)n1 (stereo not given) returned GPR151 ag 5.8*, FBW7 act 0.1, TEAD-YAP inh -23.9, MITF primary -3.3, GPR151 confirm 0.3 and GPR119 counter -1.6.
COc1ccc(/C=C2/SC(=S)N(NS(=O)(=O)c3ccccc3)C2=O)cc1 was read as GPR151 ag 1.5, FBW7 act 0.0, TEAD-YAP inh -2.2 and MITF primary -6.6.
`O=C1CCCN1CCn1cnc2c(NCc3ccccc3)nc(NCc3cccnc3)nc21` gave GPR151 ag -2.0, FBW7 act 0.5, TEAD-YAP inh 0.0 and MITF primary 4.0.
O=C1c2cccc([N+](=O)[O-])c2C(=O)N1c1ccc(OCc2ccccc2)cc1 was read as GPR151 ag -1.7, FBW7 act -0.2, TEAD-YAP inh -8.4 and MITF primary -1.4.
Cc1cccc(CCNC(=O)NCc2noc3ccccc23)c1 was read as GPR151 ag 14.5*, FBW7 act 0.0, TEAD-YAP inh -14.2, MITF primary -4.6, GPR151 confirm 0.3 and GPR119 counter -1.4.
Screening Cc1ccc(OCc2ccc(C(=O)NNC(=S)NCC3CCCO3)o2)c([N+](=O)[O-])c1 (stereo not given) returned GPR151 ag 5.8*, FBW7 act -0.1, TEAD-YAP inh 2.6, MITF primary 20.2, GPR151 confirm 0.8 and GPR119 counter -0.8.
Screening Cc1ccc(C(=O)OCC(=O)NC(N)=O)c(O)c1 returned GPR151 ag 0.3, FBW7 act 0.1, TEAD-YAP inh -1.8 and MITF primary 8.1.
For COC(=O)c1ccc(NC(=O)C2CC(=O)N(Cc3ccc4c(c3)OCO4)C(=Nc3cccc(C(F)(F)F)c3)S2)cc1 (stereo not given) the results were GPR151 ag 6.4*, FBW7 act 0.0, TEAD-YAP inh -0.8, MITF primary 6.5, GPR151 confirm 0.8 and GPR119 counter 2.5.
For CCOC(=O)C1=C(C)NC2=C(C(=O)CCC2)C1c1cc(C)sc1SC (stereo not given) the results were GPR151 ag -1.8, FBW7 act -0.1, TEAD-YAP inh -3.0 and MITF primary -4.3.
`CCCCOC(C)n1cc(Cl)c(=O)[nH]c1=O` (stereo not given) gave GPR151 ag 5.1*, FBW7 act 0.1, TEAD-YAP inh 6.9, MITF primary 8.2, GPR151 confirm 0.5 and GPR119 counter -2.0.
Screening Cc1ccc(S(=O)(=O)Nc2ccc3c(c2)OCCOCCOCCOCCOCCO3)cc1 returned GPR151 ag 5.2*, FBW7 act -0.1, TEAD-YAP inh -9.3, MITF primary -1.2, GPR151 confirm -0.9 and GPR119 counter -8.5.
For CCn1c(=NC(=O)c2ccco2)sc2cccc(OC)c21 the results were GPR151 ag 5.0*, FBW7 act 0.1, TEAD-YAP inh 6.9, MITF primary -1.7, GPR151 confirm -0.1 and GPR119 counter -1.7.
Screening O=C(Nc1ccccc1[N+](=O)[O-])c1cc(Br)ccc1Cl returned GPR151 ag 5.9*, FBW7 act -0.2, TEAD-YAP inh 3.1, MITF primary 6.9, GPR151 confirm 0.8 and GPR119 counter 3.5.
For COC(=O)c1ccc(C2N(O)C3CCCCC3N2O)cc1 (stereo not given) the results were GPR151 ag 1.1, FBW7 act 0.1, TEAD-YAP inh -16.3 and MITF primary 3.1.
`CN(CCO)C(=O)c1cc(COc2cccc3cnccc23)on1` gave GPR151 ag 6.7*, FBW7 act 0.2, TEAD-YAP inh -5.0, MITF primary 19.1, GPR151 confirm 1.2 and GPR119 counter -2.6.
